Experimental data taken from paper PMC7862700, “An all-to-all approach to the identification of sequence-specific readers for epigenetic DNA modifications on cytosine”.

What was measured:
Experiment in all cases: DAPPL (digital affinity profiling via proximity ligation, sequencing); 10 mM Tris-HCl pH 7.5, 50 mM NaCl, 1 mM DTT, 4% glycerol, room temperature, 30 min; GST-TFs on glutathione beads, 16-mer random dsDNA library, 0.1% formaldehyde crosslink after washing; high values mean tight binding
Settings in all cases: protein: recombinant; tags: N-terminal GST; dsDNA, one strand shown
FLI1 = biological target: T1, FLI1 (Homo sapiens, UniProt Q01543 1-452)
T1 sequence: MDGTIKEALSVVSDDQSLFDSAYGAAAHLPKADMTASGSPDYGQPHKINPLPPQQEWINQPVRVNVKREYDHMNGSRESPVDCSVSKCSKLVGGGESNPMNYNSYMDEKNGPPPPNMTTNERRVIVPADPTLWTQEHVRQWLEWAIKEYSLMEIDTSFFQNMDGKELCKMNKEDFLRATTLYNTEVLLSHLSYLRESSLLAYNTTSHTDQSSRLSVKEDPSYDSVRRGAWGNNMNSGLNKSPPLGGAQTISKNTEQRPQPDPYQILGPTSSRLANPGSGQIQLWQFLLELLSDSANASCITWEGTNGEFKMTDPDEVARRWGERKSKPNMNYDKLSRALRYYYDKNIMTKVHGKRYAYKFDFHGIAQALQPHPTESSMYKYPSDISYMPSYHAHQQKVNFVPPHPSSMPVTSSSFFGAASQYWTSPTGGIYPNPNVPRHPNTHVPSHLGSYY
Method in brief: (§1)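 Each value of binding signal is a hexamer's read frequency for a factor divided by the same hexamer's frequency in the tag-only sample. Barcoded, bead-captured GST fusions of human transcription factors made in yeast were pooled with that sample and incubated with 200 nmole of a random double-stranded 16-mer DNA library in Tris/NaCl/DTT/glycerol buffer at room temperature for 30 min. Washing, 0.1% formaldehyde crosslinking, proximity ligation, PCR and Illumina NextSeq500 sequencing followed.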

ELK1 = biological target: T2, ELK1 (Homo sapiens, UniProt P19419 1-428)
T2 sequence: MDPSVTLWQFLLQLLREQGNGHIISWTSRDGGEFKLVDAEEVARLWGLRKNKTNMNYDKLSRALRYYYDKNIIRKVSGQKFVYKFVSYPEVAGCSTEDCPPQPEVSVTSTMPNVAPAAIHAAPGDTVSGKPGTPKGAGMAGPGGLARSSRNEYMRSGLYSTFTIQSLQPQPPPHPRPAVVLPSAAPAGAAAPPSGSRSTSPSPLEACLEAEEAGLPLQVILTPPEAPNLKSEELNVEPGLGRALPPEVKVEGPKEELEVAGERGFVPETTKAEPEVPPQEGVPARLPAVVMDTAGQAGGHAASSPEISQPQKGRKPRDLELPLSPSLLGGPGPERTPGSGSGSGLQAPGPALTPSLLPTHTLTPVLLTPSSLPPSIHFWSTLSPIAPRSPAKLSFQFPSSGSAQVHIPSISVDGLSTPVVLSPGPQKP
Method in brief: as §1

GABPA = biological target: T3, GABPA (Homo sapiens, UniProt Q06546 1-454)
T3 sequence: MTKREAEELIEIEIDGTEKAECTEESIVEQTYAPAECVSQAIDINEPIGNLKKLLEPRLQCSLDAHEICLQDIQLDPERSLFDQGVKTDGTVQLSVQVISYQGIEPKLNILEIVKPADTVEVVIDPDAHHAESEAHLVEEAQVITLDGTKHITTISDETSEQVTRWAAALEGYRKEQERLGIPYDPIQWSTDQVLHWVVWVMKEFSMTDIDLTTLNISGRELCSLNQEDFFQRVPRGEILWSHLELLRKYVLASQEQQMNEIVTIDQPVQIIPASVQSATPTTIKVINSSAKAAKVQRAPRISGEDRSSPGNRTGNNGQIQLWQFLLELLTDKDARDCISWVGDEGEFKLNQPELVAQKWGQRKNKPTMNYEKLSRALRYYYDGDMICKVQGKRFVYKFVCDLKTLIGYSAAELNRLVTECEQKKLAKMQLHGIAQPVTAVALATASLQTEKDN
Method in brief: as §1

ERG = biological target: T4, ERG (Homo sapiens, UniProt P11308 1-479)
T4 sequence: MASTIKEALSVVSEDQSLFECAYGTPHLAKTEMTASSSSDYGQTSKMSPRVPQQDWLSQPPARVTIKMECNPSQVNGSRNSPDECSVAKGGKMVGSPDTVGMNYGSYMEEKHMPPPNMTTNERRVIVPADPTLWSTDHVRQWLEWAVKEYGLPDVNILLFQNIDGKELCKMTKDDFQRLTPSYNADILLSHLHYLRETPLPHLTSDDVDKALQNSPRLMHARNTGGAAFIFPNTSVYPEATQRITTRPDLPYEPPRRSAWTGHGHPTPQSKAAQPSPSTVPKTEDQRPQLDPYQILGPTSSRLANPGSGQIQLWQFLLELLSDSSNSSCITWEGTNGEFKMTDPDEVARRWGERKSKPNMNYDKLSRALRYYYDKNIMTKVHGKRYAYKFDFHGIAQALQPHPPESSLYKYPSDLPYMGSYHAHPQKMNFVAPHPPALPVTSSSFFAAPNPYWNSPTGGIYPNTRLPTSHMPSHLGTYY
Method in brief: as §1

ELF1 = ELF1 (Homo sapiens, UniProt P32519 1-619)
Method in brief: as §1

EHF = biological target: T5, EHF (Homo sapiens, UniProt Q9NZC4 1-300)
T5 sequence: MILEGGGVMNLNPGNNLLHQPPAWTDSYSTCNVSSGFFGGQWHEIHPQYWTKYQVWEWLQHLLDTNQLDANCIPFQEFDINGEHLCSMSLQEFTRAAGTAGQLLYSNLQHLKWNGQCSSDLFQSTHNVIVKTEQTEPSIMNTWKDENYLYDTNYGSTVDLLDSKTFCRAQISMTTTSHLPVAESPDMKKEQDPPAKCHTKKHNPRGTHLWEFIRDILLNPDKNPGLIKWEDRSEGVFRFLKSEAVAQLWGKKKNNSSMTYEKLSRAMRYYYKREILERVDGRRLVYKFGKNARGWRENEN
Method in brief: as §1

SPI1 = SPI1 (Homo sapiens, UniProt P17947 1-270)
Method in brief: as §1

SPIB = SPIB (Homo sapiens, UniProt Q01892 1-262)
Method in brief: as §1

ELK3 = biological target: T6, ELK3 (Homo sapiens, UniProt P41970 1-407)
T6 sequence: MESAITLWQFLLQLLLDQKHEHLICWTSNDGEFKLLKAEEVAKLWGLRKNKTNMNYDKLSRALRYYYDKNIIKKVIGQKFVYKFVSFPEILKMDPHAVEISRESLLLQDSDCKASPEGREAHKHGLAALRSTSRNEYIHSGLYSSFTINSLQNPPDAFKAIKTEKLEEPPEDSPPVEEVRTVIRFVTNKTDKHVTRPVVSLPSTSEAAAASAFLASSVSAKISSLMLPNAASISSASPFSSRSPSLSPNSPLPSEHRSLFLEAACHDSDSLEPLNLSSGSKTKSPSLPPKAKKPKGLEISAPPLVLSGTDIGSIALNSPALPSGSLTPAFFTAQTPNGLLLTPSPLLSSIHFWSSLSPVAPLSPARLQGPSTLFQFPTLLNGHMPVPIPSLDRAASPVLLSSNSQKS
Method in brief: as §1

Sequence of SPIB (Q01892 whole entry): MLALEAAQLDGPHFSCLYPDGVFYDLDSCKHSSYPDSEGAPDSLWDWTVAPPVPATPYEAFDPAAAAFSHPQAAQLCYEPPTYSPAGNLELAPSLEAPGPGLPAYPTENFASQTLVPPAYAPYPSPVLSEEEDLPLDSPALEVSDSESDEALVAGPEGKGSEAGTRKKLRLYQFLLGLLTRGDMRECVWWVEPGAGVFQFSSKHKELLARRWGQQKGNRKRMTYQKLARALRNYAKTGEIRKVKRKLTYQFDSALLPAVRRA
Sequence of ELF1 (P32519 whole entry): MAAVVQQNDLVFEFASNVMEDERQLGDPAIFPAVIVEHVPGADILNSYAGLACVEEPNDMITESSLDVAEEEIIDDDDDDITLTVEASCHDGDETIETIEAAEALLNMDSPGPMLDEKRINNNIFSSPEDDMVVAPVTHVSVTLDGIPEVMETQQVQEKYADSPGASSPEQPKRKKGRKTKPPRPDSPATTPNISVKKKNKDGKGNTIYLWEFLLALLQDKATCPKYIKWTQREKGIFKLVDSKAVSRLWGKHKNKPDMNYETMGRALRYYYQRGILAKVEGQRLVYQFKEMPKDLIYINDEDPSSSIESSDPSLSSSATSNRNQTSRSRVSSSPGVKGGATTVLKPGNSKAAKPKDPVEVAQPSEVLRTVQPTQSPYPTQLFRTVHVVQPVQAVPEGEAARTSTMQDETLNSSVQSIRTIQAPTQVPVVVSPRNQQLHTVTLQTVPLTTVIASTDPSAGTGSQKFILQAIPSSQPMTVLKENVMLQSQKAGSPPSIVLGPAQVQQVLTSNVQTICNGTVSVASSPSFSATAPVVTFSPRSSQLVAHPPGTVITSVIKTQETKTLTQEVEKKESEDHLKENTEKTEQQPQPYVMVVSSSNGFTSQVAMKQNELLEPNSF

Sequence	binding signal (FLI1)	binding signal (ELK1)	binding signal (GABPA)	binding signal (ERG)	binding signal (ELF1)	binding signal (EHF)	binding signal (SPI1)	binding signal (SPIB)	binding signal (ELK3)
ACAACA	1.22 fold enrichment (6-mer frequency, TF over GST control)	1.24 fold enrichment (6-mer frequency, TF over GST control)	1.23 fold enrichment (6-mer frequency, TF over GST control)	1.2 fold enrichment (6-mer frequency, TF over GST control)	1.29 fold enrichment (6-mer frequency, TF over GST control)	1.24 fold enrichment (6-mer frequency, TF over GST control)	1.18 fold enrichment (6-mer frequency, TF over GST control)	1.19 fold enrichment (6-mer frequency, TF over GST control)	1.19 fold enrichment (6-mer frequency, TF over GST control)
CTGGCC	1.22 fold enrichment (6-mer frequency, TF over GST control)	1.13 fold enrichment (6-mer frequency, TF over GST control)	1.19 fold enrichment (6-mer frequency, TF over GST control)	1.29 fold enrichment (6-mer frequency, TF over GST control)	1.23 fold enrichment (6-mer frequency, TF over GST control)	1.13 fold enrichment (6-mer frequency, TF over GST control)	1.28 fold enrichment (6-mer frequency, TF over GST control)	1.18 fold enrichment (6-mer frequency, TF over GST control)	1.06 fold enrichment (6-mer frequency, TF over GST control)
GAAAAA	1.07 fold enrichment (6-mer frequency, TF over GST control)	1.13 fold enrichment (6-mer frequency, TF over GST control)	1.11 fold enrichment (6-mer frequency, TF over GST control)	1.14 fold enrichment (6-mer frequency, TF over GST control)	1.1 fold enrichment (6-mer frequency, TF over GST control)	1.2 fold enrichment (6-mer frequency, TF over GST control)	1.21 fold enrichment (6-mer frequency, TF over GST control)	1.18 fold enrichment (6-mer frequency, TF over GST control)	1.21 fold enrichment (6-mer frequency, TF over GST control)
ACATTC	1.41 fold enrichment (6-mer frequency, TF over GST control)	1.32 fold enrichment (6-mer frequency, TF over GST control)	1.31 fold enrichment (6-mer frequency, TF over GST control)	1.23 fold enrichment (6-mer frequency, TF over GST control)	1.37 fold enrichment (6-mer frequency, TF over GST control)	1.25 fold enrichment (6-mer frequency, TF over GST control)	1.24 fold enrichment (6-mer frequency, TF over GST control)	1.23 fold enrichment (6-mer frequency, TF over GST control)	1.35 fold enrichment (6-mer frequency, TF over GST control)
CACCAA	1.02 fold enrichment (6-mer frequency, TF over GST control)	1.16 fold enrichment (6-mer frequency, TF over GST control)	1.03 fold enrichment (6-mer frequency, TF over GST control)	1.07 fold enrichment (6-mer frequency, TF over GST control)	1.12 fold enrichment (6-mer frequency, TF over GST control)	1.06 fold enrichment (6-mer frequency, TF over GST control)	1.07 fold enrichment (6-mer frequency, TF over GST control)	1.04 fold enrichment (6-mer frequency, TF over GST control)	1.15 fold enrichment (6-mer frequency, TF over GST control)
GCCAAT	1.1 fold enrichment (6-mer frequency, TF over GST control)	1.02 fold enrichment (6-mer frequency, TF over GST control)	1.05 fold enrichment (6-mer frequency, TF over GST control)	1 fold enrichment (6-mer frequency, TF over GST control)	1.04 fold enrichment (6-mer frequency, TF over GST control)	1.03 fold enrichment (6-mer frequency, TF over GST control)	1.01 fold enrichment (6-mer frequency, TF over GST control)	1.07 fold enrichment (6-mer frequency, TF over GST control)	1.11 fold enrichment (6-mer frequency, TF over GST control)
TCCCTT	1.63 fold enrichment (6-mer frequency, TF over GST control)	1.56 fold enrichment (6-mer frequency, TF over GST control)	1.47 fold enrichment (6-mer frequency, TF over GST control)	1.67 fold enrichment (6-mer frequency, TF over GST control)	1.62 fold enrichment (6-mer frequency, TF over GST control)	1.5 fold enrichment (6-mer frequency, TF over GST control)	1.69 fold enrichment (6-mer frequency, TF over GST control)	1.61 fold enrichment (6-mer frequency, TF over GST control)	1.37 fold enrichment (6-mer frequency, TF over GST control)
